An excerpt weighted towards active compounds, which were near 3.1% of everything screened.
A549 tox = counter-screen for Nrf2 inhibitors: cytotoxicity in A549 cells; AID 504648; A549 ARE-Fluc cells, CellTiter-Fluor viability, 18-24 h; Potency, µM (doses to about 46 µM), without a hit: top-dose activity change, negative = cytotoxicity, actives largely listed as inhibitors; 390,000 tested, 0.16% active; also: % is scaled to controls: 0 for no effect and ±100 for the full control effect
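Cytotoxicity counterscreen: CellTiter-Fluor fluorescence was measured in A549 ARE_Fluc cells after 18-24 h of compound exposure in a concentration series. The subsequent BugLite luminescent read reports ARE-luciferase activity.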
rTrxR1 inhibitor = rat TrxR1 inhibition; recombinant rTrxR1, NADPH fluorescence consumption, selenite substrate; O89049; 390,000 tested, 1% active; AID 588453; Potency, µM (top dose mostly 114 µM), without a hit: at the highest dose activity change, negative = inhibition, hits mostly inhibitors; also: % is scaled to controls: 0 for no effect and ±100 for the full control effect; nearly all actives have a fitted effect of over 65% in size
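Rat TrxR1 (90 nM in the dispensed reagent) was pre-reduced with 400 uM NADPH for 5 min at room temperature, then incubated with compound for 15 min. After 400 uM selenite was added, NADPH fluorescence (Ex 340/Em 450 nm) was followed for 8 min.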
Nrf2 inh = Nrf2 pathway inhibition; 360,000 tested, 2.1% active; Potency, µM (top dose mostly 46 µM), inactives show top-dose activity change, negative = inhibition, most hits filed as inhibitors; A549 ARE-Fluc reporter, luciferase luminescence, 18-24 h; also: % is scaled to controls: 0 for no effect and ±100 for the full control effect; nearly all actives have a fitted effect of over 60% in size
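Cells were seeded and rested 2 h, then exposed to compounds for 18-24 h. CellTiter-Fluor was read first as a viability measure. BugLite was added 15 min before the final luminescent read of ARE-luciferase activity in A549 cells.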
Mito fusion act = inhibitors of mitochondrial division or activators of mitochondrial fusion. S. cerevisiae fusion-defective mutant growth rescue, CellTiterGlo 48 h. Potency, µM (doses to about 46.1 µM), without a hit: top-dose growth rescue (activation), actives largely listed as activators. 320,000 tested, 0.23% active. AID 485298; also: % of control where 0% means no effect; nearly all actives have a fitted effect of over 45% in size
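Yeast fusion mutant, YPEG (non-fermentable carbon), compound, 48 h at 37C non-permissive; CellTiterGlo added, 10 min RT, luminescence read. Rescued growth = division inhibition.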
mIDH1 inhibitor = inhibitors of human mutant IDH1 R132H | O75874 | IDH1-R132H enzyme, NADPH consumption, diaphorase/resazurin fluorescence | Potency, µM (top dose mostly 76.6 µM), for the others: at the highest dose activity change, negative = inhibition, most hits filed as inhibitors | 390,000 tested, 0.093% active | AID 602179; also: % is scaled to controls: 0 for no effect and ±100 for the full control effect; nearly all actives have a fitted effect of over 65% in size
Target sequence (O75874 whole entry R132H, stated change not applied): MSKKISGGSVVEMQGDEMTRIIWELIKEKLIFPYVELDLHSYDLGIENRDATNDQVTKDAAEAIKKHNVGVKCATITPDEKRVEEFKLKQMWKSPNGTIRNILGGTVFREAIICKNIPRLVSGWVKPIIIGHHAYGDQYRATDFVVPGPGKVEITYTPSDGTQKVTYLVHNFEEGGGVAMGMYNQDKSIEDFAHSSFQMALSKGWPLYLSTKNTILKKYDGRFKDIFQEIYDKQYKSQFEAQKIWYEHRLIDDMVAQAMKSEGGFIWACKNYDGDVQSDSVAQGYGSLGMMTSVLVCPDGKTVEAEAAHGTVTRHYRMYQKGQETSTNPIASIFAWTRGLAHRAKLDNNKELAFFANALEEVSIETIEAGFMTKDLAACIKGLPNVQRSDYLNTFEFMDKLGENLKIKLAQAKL
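IDH1-R132H (0.5 ug/mL) preincubated 30 min with compound, then NADPH (0.016 mM) and alpha-KG (2 mM) added; 80 min at RT, pH 7.5. Remaining NADPH coupled via diaphorase/resazurin to fluorescence (540/590 nm); concentration-response curves normalized to no-enzyme control.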
TrxR1 substrate = is turned over as a substrate by rat TrxR1; purified TrxR1 substrate turnover, NADPH consumption readout; 390,000 tested, 0.01% active; Potency, µM (highest dose often 114 µM), for the others: at the top dose activity change, negative = substrate turnover; O89049; also: % is scaled to controls: 0 for no effect and ±100 for the full control effect; nearly all actives have a fitted effect of over 50% in size
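Rat TrxR1, dispensed at 90 nM, was prereduced with 400 uM NADPH (final) for 5 min at ~22 deg C, then incubated with compound 15 min before 400 uM selenite. A first-read NADPH fluorescence drop versus no-compound background flagged substrates.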
Active calls of the source: *; ? = inconclusive; · = no result given; ! = not active in a repeat; [ ] = another dose, or the depositor's remark. Calls follow the shape of the dose curve; as a rule, active = well fitted curve in the direction sought with a large enough effect; inconclusive = small, poorly fitted or top-dose-only effect, or another doubt; inactive = no such curve, though single readings can be large; an effect the other way counts as inactive or inconclusive. Potency is read from the fitted curve at half-maximal effect.

SMILES | A549 tox | rTrxR1 inhibitor | Nrf2 inh | Mito fusion act | mIDH1 inhibitor | TrxR1 substrate
O=c1cc(-c2ccccc2Cl)oc2ccc([N+](=O)[O-])c(O)c12 | ? | 2.3%[57.1 µM] | ? | ? | -5.4% | -9.7%
Cc1ccc(C(=O)Nc2cccnc2)cc1S(=O)(=O)N1CCCCC1 | -4.3% | 11.0%[57.1 µM] | 20.6µM* | 4.4% | 7.6% | 1.0%[57.1 µM]
Cc1ccccc1CS(=O)(=O)c1ncc(Cl)c(C(=O)Nc2nnc(C(C)C)s2)n1 | ? | 7.08µM* | 19.2% | · | -1.2% | 2.3%
NC(N)=NC(N)=NCCc1ccccc1 | -5.8% | 9.7% | 13µM* | -2.6% | · | 5.0%
CC(C)(C)c1cc(-c2csc(Nc3ccccc3)[n+]2Cc2ccc(C(=O)O)cc2)cc(C(C)(C)C)c1O | -20.3% | -6.4% | ? | -10.2% | 36.9µM* | -5.8%
CS(=O)(=O)N(Cc1ccccc1)c1ccc(C(=O)Nc2cccnc2)cc1 | 1.7% | 35.9% | -1.0% | 0.1% | -3.1% | 13.0%
COc1ccc(/C=c2\[nH]c(=O)/c(=C/c3ccc(OC)cc3)[nH]c2=O)cc1 | · | 21.4% | · | · | · | 6.9%
COc1cc(/C=C2\SC(=O)N(Cc3ccc(Cl)cc3)C2=O)cc([N+](=O)[O-])c1O | 14.6µM* | -44.3% | 14.6µM* | 4.2% | 13.1% | -13.7%
COC(=O)N[C@H](c1ccccc1)[C@@]1(C)C[C@@H]1[C@@H](C)C(=O)Nc1ccc2ccccc2c1 | ? | 20.3%[57.1 µM] | 18.4µM*! | · | -9.7% | 8.6%[57.1 µM]
COc1ccc(C(Nc2cc(C)ccn2)c2ccc3ccc(C)nc3c2O)cc1 (stereo not drawn) | -6.2% | 14.1µM* | 0.2% | 1.0% | 3.1% | 3.0%
CS(=O)(=O)c1ccc(C(=O)OCC(=O)NC2CCS(=O)(=O)C2)cc1[N+](=O)[O-] (stereo not drawn) | 0.6% | 7.94µM* | 6.0% | 0.5% | 1.5% | 3.7%
O=C(COc1ccccc1C(=O)Nc1cccc([N+](=O)[O-])c1)Nc1ccc(Br)cc1 | · | 36.4% | · | · | · | 4.9%
Cc1ccc(CNC(=O)c2nc(S(=O)(=O)Cc3ccc(C)cc3)ncc2Cl)cc1 | -19.8% | ? | 11.6µM* | · | 0.0% | 3.1%
COc1ccc(Nc2nnc(SCC(=O)/C=C3/N(C)c4ccccc4C3(C)C)s2)cc1 | ? | -8.4% | 23.1µM* | ? | -1.2% | -10.2%
CCOC(=O)N1CCN(C(=O)c2ccc3c(c2)NC(=O)/C(=C\c2ccc(OC)c(OC)c2)S3)CC1 | -20.5% | 25.1µM* | 2.3% | 13.2% | -4.6% | -6.0%
FC(F)Oc1ccc(-c2csc(=Nc3cccnc3)n2CC2CCCO2)cc1 (stereo not drawn) | 0.5% | -7.0% | 14.6µM* | 8.5% | -5.8% | -4.7%
COc1ccccc1N1CCN(C(=O)Cn2c(=O)n3nc(-c4cccc(C)c4)nc3c3ccccc32)CC1 | -3.2% | 19.2%[57.1 µM] | · | · | -6.8% | 1.4%[57.1 µM]
Cc1ccc(NC(=O)c2ccc(NCCN)c([N+](=O)[O-])c2)cc1Cl | -6.7% | -5.4% | 13.1% | -18.3% | 1.9% | -5.2%
CCOc1ccc(NC(=O)C2CCCN(c3c(CC)c(C)nc4ncnn34)C2)cc1 (stereo not drawn) | -13.9% | 9.8%[57.1 µM] | 10.3µM* | -2.4% | 1.6% | -8.2%
COc1cc(/C=N/N=C(/N)c2nonc2N)cc(Br)c1OCc1cccc(C)c1 | -20.8% | -1.1% | 20.6µM* | 17.0% | 6.3% | -10.9%
CCOC(=O)c1cnc(NCc2ccccc2OC)c2ccccc12 | -1.2% | -2.2%[57.1 µM] | · | · | 17.0% | 28.9%[57.1 µM]
CN(C)c1ccc(/C=C/c2ccnc3cc(Cl)cc(Cl)c23)cc1 | · | 33.4%[0.0914 µM] | · | · | · | -3.9%
C=CCN(CC=C)c1ccc(/C=C/c2ccnc3ccccc23)cc1 | · | -9.8% | · | · | · | -16.2%
NC(=O)COc1ccccc1 | -2.3% | 19.3% | 16.7% | -4.4% | 0.0% | 7.1%
COc1ccc(Br)cc1/C(C)=N/NC1=NCCN1 | 0.9% | -2.9% | 11.6µM* | 3.1% | 10.0% | -7.8%
SMILES | A549 tox | rTrxR1 inhibitor | Nrf2 inh | Mito fusion act | mIDH1 inhibitor | TrxR1 substrate
O=[N+]([O-])c1cccnc1N1CCC(c2cc(-c3ccc(Cl)cc3Cl)n[nH]2)CC1 | ? | 10.4% | 18.4µM* | 17.9% | 3.3% | 9.1%[57.1 µM]
Cc1cccc(OCCOCCn2c(-c3ccc(Cl)cc3)nc3ccccc3c2=O)c1C | 8.6% | -7.1% | 5.9% | · | -7.3% | -0.5%
Cc1ccc(CN(C(=O)c2ccc(F)cc2)c2ccccn2)o1 | 3.3% | 19.2% | -7.2% | · | -3.1% | 4.2%
Cc1cc(C(=O)OCC(=O)N2CC(=O)Nc3ccccc32)c(C)n1-c1ccccc1 | 0.8% | -10.1% | ? | -0.1% | 3.2% | -13.2%
CNC(=O)c1cccc(NC(=O)c2cc(-c3ccccc3)nc3c2cnn3C(C)C)c1 | -19.8% | 19.5% | 20.6µM* | -1.2% | -6.1% | 3.1%
CNc1snc(C)c1C(=O)OC(C)C(=O)c1ccc(F)cc1 (stereo not drawn) | -5.3% | -1.3% | 20.6µM* | 14.3% | -3.7% | -2.8%
COC(=O)CCN(C(=O)c1ccc(N2CCCCC2)c([N+](=O)[O-])c1)c1ccccn1 | -2.2% | 0.5%[57.1 µM] | -4.1% | -1.7% | 0.5% | -4.2%[57.1 µM]
COc1ccc(-c2nc3ccccc3o2)cc1NC(=O)COc1ccc(C)cc1 | · | 14.2% | · | · | · | 21.3%
CC(=O)Nc1c(O)cc(Br)c2nonc12 | 0.2% | -30.7% | 6.4% | · | · | -2.3%
O=C(CSc1ccc(-c2ccco2)nn1)NCCc1ccccc1 | -7.2% | 17.8µM* | 2.1% | 2.3% | -0.6% | 2.7%
CCOC(=O)N1CCN(c2ncnc3c2[nH]c2ccc(F)cc23)CC1 | -14.3% | 7.9% | 14.6µM* | 5.7% | 5.2% | 22.7%
C[C@@H]1CN([C@H](C)CO)C(=O)c2cc(NC(=O)Nc3ccc(C(F)(F)F)cc3)ccc2O[C@H]1CN(C)S(=O)(=O)c1ccccc1 | ? | ? | 16.4µM* | · | -1.9% | -10.3%
CCOC(=O)c1c(S(=O)(=O)N2CCCC(C(=O)Nc3cccc(CC)c3)C2)c(C)n(CC)c1C (stereo not drawn) | 5.1% | -3.4%[57.1 µM] | · | · | -3.8% | -11.6%[57.1 µM]
Cc1ccc(NC(=O)c2cc(N3C(=O)C=CC3=O)ccc2N2CCOCC2)cc1 | 1.0% | 0.891µM* | ? | -9.1% | 4.3% | 4.9%[57.1 µM]
OCCCNc1c2c(nc3cc(-c4ccc(Cl)cc4)nn13)CCC2 | ? | 33.3% | 9.1% | 14.1µM* | 12.7% | 11.5%

Screening results: PubChem, National Center for Advancing Translational Sciences (NCATS)
